# Assays:
# Assay in all cases: DAPPL (digital affinity profiling via proximity ligation, sequencing); 10 mM Tris-HCl pH 7.5, 50 mM NaCl, 1 mM DTT, 4% glycerol, room temperature, 30 min; GST-TFs on glutathione beads, 16-mer random dsDNA library, 0.1% formaldehyde crosslink after washing; high values mean tight binding
# Conditions in all cases: protein: recombinant; tags: N-terminal GST; dsDNA, one strand shown
# [1] = biological target: T1, FLI1 (Homo sapiens, UniProt Q01543 1-452)
# T1 sequence: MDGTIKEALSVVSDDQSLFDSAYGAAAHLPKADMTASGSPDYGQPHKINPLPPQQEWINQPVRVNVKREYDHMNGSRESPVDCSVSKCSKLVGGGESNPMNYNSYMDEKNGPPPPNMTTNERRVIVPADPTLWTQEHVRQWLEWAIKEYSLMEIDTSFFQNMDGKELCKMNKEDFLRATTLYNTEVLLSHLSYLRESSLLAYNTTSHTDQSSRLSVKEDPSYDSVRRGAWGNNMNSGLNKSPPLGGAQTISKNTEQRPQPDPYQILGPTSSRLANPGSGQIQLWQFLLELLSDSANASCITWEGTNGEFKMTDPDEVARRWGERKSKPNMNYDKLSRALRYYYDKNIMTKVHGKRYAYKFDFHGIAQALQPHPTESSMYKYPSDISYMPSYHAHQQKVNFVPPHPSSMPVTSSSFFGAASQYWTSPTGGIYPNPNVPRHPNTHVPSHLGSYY
# Outline: (§1)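 Binding signal is defined as a hexamer's read frequency for one factor over its frequency for the tag-only sample. To obtain reads, GST-fused human transcription factors were expressed in yeast, captured on glutathione beads, barcoded with DNA and pooled with that sample. Pools met 200 nmole of a 16-mer random double-stranded DNA library in Tris/NaCl/DTT/glycerol buffer for 30 min at room temperature before washing, 0.1% formaldehyde crosslinking, proximity ligation (BsaI/T4 ligase, 1 h, 37 °C), PCR and Illumina NextSeq500 sequencing.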
# [2] = biological target: T2, GABPA (Homo sapiens, UniProt Q06546 1-454)
# T2 sequence: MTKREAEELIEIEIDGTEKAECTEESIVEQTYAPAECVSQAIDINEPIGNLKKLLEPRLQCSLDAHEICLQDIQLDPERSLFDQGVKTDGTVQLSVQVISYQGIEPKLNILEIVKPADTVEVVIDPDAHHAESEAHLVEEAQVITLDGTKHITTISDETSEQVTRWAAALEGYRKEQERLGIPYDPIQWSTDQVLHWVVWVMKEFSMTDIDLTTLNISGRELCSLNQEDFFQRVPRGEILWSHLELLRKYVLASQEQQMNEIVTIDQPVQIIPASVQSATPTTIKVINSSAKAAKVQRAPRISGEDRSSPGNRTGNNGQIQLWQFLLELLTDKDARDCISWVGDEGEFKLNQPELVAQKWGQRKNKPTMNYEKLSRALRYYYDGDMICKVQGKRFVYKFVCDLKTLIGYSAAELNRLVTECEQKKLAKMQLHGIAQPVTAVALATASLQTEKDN
# Outline: as §1
# [3] = biological target: T3, ERG (Homo sapiens, UniProt P11308 1-479)
# T3 sequence: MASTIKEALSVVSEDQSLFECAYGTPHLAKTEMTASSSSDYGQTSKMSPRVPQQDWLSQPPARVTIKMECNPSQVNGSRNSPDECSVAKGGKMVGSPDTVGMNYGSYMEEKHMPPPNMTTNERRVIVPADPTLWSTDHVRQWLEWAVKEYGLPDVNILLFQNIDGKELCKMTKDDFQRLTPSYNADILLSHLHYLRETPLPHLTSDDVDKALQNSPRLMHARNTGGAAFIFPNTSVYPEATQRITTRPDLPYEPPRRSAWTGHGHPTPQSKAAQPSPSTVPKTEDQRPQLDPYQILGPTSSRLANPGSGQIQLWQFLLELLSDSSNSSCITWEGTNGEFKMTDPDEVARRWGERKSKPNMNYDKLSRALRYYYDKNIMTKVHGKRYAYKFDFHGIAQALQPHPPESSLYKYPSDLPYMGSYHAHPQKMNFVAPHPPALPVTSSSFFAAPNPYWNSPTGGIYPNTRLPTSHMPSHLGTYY
# Outline: as §1
# [4] = biological target: ELF1 (Homo sapiens, UniProt P32519 1-619)
# Outline: as §1
# [5] = biological target: T4, EHF (Homo sapiens, UniProt Q9NZC4 1-300)
# T4 sequence: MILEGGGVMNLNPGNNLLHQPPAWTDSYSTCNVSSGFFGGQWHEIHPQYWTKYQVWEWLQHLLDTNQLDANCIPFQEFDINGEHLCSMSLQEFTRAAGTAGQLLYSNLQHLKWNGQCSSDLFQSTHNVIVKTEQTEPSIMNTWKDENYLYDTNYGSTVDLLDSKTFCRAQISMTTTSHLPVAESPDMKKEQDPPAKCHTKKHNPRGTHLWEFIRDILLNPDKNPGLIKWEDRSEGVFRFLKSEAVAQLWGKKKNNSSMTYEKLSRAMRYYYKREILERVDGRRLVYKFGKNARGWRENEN
# Outline: as §1
# [6] = biological target: SPIB (Homo sapiens, UniProt Q01892 1-262)
# Outline: as §1
# [7] = biological target: ELF4 (Homo sapiens, UniProt Q99607 1-663)
# Outline: as §1
# [8] = biological target: T5, ELK4 (Homo sapiens, UniProt P28324-2 1-405)
# T5 sequence: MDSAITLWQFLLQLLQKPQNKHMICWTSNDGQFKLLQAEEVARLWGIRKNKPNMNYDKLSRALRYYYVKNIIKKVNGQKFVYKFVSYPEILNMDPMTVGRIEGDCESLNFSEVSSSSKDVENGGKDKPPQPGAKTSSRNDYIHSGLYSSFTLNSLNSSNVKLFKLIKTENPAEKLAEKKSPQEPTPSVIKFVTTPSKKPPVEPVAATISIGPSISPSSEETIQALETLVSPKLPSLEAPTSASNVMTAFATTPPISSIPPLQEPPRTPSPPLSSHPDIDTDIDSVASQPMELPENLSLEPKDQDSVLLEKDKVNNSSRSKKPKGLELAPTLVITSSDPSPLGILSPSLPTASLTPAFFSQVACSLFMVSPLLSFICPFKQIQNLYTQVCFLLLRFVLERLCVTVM
# Outline: as §1
# [9] = biological target: T6, ELF3 (Homo sapiens, UniProt P78545 1-371)
# T6 sequence: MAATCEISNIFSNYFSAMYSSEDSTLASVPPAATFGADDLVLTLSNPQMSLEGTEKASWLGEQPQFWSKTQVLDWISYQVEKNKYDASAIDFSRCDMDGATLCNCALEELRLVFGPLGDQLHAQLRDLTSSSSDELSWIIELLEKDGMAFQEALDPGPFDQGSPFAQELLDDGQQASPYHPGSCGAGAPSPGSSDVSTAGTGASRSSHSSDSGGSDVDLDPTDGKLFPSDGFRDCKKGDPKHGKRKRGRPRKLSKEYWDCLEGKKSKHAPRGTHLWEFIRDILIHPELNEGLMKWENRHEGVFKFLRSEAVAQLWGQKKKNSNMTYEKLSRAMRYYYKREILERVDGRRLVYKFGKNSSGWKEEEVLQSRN
# Outline: as §1
# [10] = biological target: CRX (Homo sapiens, UniProt O43186 1-299)
# Outline: as §1
# [11] = biological target: ETV1 (Homo sapiens, UniProt P50549 1-477)
# Outline: as §1
# [12] = biological target: T7, ETV3L (Homo sapiens, UniProt Q6ZN32 1-361)
# T7 sequence: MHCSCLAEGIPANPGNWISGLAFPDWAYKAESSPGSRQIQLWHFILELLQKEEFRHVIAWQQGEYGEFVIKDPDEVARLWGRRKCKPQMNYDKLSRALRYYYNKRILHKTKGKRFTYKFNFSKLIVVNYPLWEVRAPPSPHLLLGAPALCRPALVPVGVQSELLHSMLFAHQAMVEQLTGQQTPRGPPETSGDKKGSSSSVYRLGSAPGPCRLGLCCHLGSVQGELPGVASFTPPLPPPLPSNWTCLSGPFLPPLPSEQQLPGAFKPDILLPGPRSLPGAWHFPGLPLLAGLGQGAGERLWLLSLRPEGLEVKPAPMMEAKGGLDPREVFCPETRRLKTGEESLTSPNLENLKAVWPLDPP
# Outline: as §1
# [13] = biological target: T8, ETS2 (Homo sapiens, UniProt P15036 1-469)
# T8 sequence: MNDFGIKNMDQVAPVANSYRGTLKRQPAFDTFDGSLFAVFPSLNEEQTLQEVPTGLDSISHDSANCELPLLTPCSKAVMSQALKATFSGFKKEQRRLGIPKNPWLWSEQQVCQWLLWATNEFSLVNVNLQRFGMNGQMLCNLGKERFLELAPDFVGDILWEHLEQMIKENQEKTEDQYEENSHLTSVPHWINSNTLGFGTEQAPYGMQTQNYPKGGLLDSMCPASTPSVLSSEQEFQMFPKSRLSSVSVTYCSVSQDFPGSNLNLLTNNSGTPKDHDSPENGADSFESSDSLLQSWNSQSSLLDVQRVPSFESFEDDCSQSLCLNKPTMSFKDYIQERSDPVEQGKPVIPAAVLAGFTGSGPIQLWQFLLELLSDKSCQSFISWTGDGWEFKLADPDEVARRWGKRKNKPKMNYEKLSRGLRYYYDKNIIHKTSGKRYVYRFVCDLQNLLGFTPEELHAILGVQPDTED
# Outline: as §1
# [14] = biological target: T9, SPDEF (Homo sapiens, UniProt O95238 1-335)
# T9 sequence: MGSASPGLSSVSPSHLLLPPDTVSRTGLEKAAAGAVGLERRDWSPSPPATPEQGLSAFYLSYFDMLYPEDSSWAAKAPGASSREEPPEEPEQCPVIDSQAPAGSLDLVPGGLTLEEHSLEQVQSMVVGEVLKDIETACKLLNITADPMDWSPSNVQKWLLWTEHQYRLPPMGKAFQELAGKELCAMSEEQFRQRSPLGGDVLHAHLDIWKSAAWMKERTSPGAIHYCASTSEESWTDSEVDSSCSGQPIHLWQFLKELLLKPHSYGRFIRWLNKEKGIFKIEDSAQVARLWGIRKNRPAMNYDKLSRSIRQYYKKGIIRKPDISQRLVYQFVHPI
# Outline: as §1
# [15] = biological target: T10, ETV7 (Homo sapiens, UniProt Q9Y603 1-341)
# T10 sequence: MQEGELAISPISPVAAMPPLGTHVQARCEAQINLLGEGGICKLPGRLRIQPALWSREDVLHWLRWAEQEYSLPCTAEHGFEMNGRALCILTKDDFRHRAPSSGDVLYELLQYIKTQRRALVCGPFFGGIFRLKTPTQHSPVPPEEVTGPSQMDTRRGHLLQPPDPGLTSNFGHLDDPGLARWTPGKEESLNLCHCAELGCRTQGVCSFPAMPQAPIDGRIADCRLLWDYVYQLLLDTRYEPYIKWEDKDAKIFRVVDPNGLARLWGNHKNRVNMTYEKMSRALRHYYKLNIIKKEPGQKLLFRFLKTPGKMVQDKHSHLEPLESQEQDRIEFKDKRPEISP
# Outline: as §1
# Sequence of SPIB (Q01892 whole entry): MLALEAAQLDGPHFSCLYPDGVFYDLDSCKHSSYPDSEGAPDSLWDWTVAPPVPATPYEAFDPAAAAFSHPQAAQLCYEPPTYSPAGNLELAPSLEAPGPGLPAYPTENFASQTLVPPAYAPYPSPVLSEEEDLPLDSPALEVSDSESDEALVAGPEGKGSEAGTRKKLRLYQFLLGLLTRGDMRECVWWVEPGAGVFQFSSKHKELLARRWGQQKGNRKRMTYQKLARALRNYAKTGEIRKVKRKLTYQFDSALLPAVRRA
# Sequence of ELF1 (P32519 whole entry): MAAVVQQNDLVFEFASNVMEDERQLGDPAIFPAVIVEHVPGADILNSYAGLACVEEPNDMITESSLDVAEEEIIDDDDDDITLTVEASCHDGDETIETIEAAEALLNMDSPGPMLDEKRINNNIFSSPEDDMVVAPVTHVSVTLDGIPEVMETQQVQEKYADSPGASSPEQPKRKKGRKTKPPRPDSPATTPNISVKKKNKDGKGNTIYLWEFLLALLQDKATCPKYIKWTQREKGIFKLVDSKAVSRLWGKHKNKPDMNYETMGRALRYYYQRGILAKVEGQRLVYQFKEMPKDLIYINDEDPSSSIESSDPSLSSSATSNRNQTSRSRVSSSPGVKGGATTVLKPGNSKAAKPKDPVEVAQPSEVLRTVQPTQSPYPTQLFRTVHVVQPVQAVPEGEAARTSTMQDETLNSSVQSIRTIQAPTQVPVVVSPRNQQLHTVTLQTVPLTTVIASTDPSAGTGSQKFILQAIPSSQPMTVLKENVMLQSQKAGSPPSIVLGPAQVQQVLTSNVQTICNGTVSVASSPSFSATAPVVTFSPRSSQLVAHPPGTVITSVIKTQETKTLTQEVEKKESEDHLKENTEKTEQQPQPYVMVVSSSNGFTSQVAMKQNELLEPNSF
# Sequence of CRX (O43186 whole entry): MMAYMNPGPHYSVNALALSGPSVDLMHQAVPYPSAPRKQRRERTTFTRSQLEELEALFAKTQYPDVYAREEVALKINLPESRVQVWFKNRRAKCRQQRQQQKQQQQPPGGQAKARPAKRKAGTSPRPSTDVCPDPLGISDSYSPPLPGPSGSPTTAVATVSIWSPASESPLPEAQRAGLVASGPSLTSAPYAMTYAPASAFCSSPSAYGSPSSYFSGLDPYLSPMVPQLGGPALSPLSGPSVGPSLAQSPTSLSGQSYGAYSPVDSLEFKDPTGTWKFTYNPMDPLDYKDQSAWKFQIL
# Sequence of ELF4 (Q99607 whole entry): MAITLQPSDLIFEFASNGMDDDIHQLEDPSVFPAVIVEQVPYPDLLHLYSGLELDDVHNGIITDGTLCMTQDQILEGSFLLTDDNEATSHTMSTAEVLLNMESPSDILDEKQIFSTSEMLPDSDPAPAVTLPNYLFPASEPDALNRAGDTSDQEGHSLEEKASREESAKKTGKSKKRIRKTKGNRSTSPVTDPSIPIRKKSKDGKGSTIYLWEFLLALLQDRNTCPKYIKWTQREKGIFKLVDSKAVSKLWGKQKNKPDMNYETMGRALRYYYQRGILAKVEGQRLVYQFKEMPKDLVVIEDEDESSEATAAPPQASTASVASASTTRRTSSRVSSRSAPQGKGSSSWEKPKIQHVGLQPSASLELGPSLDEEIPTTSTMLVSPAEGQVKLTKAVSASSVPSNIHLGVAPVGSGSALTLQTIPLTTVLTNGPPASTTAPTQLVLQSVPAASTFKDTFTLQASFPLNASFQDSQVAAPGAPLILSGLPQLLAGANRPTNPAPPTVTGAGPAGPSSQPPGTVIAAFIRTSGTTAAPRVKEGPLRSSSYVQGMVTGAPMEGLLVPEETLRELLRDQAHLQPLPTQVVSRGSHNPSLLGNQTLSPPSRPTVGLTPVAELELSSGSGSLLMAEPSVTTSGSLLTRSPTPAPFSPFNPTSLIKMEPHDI
# Sequence of ETV1 (P50549 whole entry): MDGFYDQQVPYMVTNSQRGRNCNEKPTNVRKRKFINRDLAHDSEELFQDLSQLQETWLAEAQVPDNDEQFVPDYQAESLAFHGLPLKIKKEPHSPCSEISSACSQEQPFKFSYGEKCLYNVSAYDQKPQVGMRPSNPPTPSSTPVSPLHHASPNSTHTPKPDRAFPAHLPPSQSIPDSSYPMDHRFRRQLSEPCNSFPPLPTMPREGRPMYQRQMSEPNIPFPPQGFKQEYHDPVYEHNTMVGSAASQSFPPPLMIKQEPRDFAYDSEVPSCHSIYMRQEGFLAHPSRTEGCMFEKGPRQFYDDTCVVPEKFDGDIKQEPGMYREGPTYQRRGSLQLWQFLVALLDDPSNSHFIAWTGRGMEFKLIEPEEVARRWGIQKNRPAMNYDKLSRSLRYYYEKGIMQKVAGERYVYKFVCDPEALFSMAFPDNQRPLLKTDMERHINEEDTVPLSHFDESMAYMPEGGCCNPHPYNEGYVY
sequence,measurement,setting,value
TGTGAT,binding signal,[1],"1.16 fold enrichment (6-mer frequency, TF over GST control)"
same,binding signal,[2],"1.01 fold enrichment (6-mer frequency, TF over GST control)"
same,binding signal,[3],"1.06 fold enrichment (6-mer frequency, TF over GST control)"
same,binding signal,[4],"1.01 fold enrichment (6-mer frequency, TF over GST control)"
same,binding signal,[5],"1.03 fold enrichment (6-mer frequency, TF over GST control)"
same,binding signal,[6],"1.01 fold enrichment (6-mer frequency, TF over GST control)"
same,binding signal,[7],"1.05 fold enrichment (6-mer frequency, TF over GST control)"
same,binding signal,[8],"1.07 fold enrichment (6-mer frequency, TF over GST control)"
same,binding signal,[9],"1.14 fold enrichment (6-mer frequency, TF over GST control)"
same,binding signal,[10],"1.12 fold enrichment (6-mer frequency, TF over GST control)"
same,binding signal,[11],"1.08 fold enrichment (6-mer frequency, TF over GST control)"
same,binding signal,[12],"1.01 fold enrichment (6-mer frequency, TF over GST control)"
same,binding signal,[13],"1.09 fold enrichment (6-mer frequency, TF over GST control)"
same,binding signal,[14],"1.06 fold enrichment (6-mer frequency, TF over GST control)"
same,binding signal,[15],"1.05 fold enrichment (6-mer frequency, TF over GST control)"
